# Reference: PubChem BioAssay (Tox21)
# A number with no mark means an inactive call. Records with an inconclusive call do not appear. A call without a number means that no potency is given here. Activity calls are given as the source filed them. Unless noted, calls come from the whole dose curve; as a rule, active = well fitted curve in the direction sought with a large enough effect in the repeat runs; inconclusive = weak or mixed curves; inactive = no such curve, though single readings can be large; an effect the other way counts as inactive or inconclusive.
# Key:
# [1] = qHTS assay to identify small molecule agonists of H2AX - cell viability counter screen (AID 1224847; calls by dose curve; note: nearly all actives have a fitted effect of over 30% in size; note: potency is the fitted concentration of half-maximal effect)
# How it was run: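 We seed wild-type CHO-K1 cells overnight, treat them for 3 hr at 37C with compounds in 15-concentration series, and quantify remaining viability by CellTiter-Glo luminescence.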
# [2] = qHTS assay to identify small molecule agonists of the estrogen related receptor (ERR) signaling pathway from Tox21 library (AID 1224849; calls by dose curve; note: nearly all actives have a fitted effect of over 15% in size); details: ERR reporter cell line, ONE-Glo luciferase, 18 h; at 92.4 µM (top of the series) unless noted
# How it was run: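 Reporter cells (ERR, NTP source) treated with Tox21 10K compounds 18 h, 37 C. Readout: ONE-Glo luminescence, 30 min RT.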
# [3] = qHTS RealTime-Glo MT Cell Viability Assay in HepG2 cells - 24 hour (AID 1224867); note: nearly all actives have a fitted effect of over 50% in size; note: potency is the fitted concentration of half-maximal effect
# How it was run: (§1)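 HepG2 suspension premixed with RealTime-Glo reagents is plated at 600 cells per well and left 5 h at 37 C/5% CO2. Compounds in DMSO then go in, and bioluminescence reflecting viable cell number is recorded over 40 h.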
# [4] = A CellTox Green Cytotoxicity Assay to monitor cytotoxicity in HEK293 cells - 0 hour (AID 1224869); note: nearly all actives have a fitted effect of over 50% in size
# How it was run: (§2)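 Homogeneous no-lysis format: HEK293 cell suspension mixed with CellTox Green reagent, seeded, incubated 5 h at 37 C/5% CO2, then dosed by pintool with compound in DMSO.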
# [5] = qHTS RealTime-Glo MT Cell Viability Assay in HepG2 cells - 40 hour (AID 1224870); note: nearly all actives have a fitted effect of over 50% in size; note: potency is the fitted concentration of half-maximal effect
# How it was run: (§3)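 Real-time viability: cells seeded at 600 per well together with NanoLuc and cell-permeant prosubstrate, compounds added after 5 h incubation. Luminescence tracked at 0, 8, 16, 24, 32 and 40 h of exposure.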
# [6] = A CellTox Green Cytotoxicity Assay to monitor cytotoxicity in HEK293 cells - 40 hour (AID 1224871); note: nearly all actives have a fitted effect of over 45% in size; note: potency is the fitted concentration of half-maximal effect
# How it was run: as §2
# [7] = qHTS RealTime-Glo MT Cell Viability Assay in HepG2 cells - 8 hour (AID 1224873); note: nearly all actives have a fitted effect of over 55% in size; note: potency is the fitted concentration of half-maximal effect
# How it was run: as §3
# [8] = qHTS RealTime-Glo MT Cell Viability Assay in HEK293 cells - 40 hour (AID 1224874); details: RealTime-Glo luminescence; max response: active compounds read low; note: nearly all actives have a fitted effect of over 50% in size; note: potency is the fitted concentration of half-maximal effect
# How it was run: (§4)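 Measured as luminescence from the same continuously cultured HEK293 wells at successive time points (0, 8, 16, 24, 32, 40 h) after compound addition. Reagent present from seeding; dosing at 5 h; incubation 37 C.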
# [9] = A CellTox Green Cytotoxicity Assay to monitor cytotoxicity in HEK293 cells - 24 hour (AID 1224875); note: nearly all actives have a fitted effect of over 45% in size; note: potency is the fitted concentration of half-maximal effect
# How it was run: as §2
# [10] = A CellTox Green Cytotoxicity Assay to monitor cytotoxicity in HepG2 cells - 16 hour (AID 1224876); note: nearly all actives have a fitted effect of over 45% in size; note: potency is the fitted concentration of half-maximal effect
# How it was run: (§5)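 Fluorescent DNA-binding dye, 600 HepG2 cells/well, 5 h preincubation then compound in DMSO; same plates read at 0–40 h, 37 C.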
# [11] = qHTS RealTime-Glo MT Cell Viability Assay in HepG2 cells - 32 hour (AID 1224877); note: nearly all actives have a fitted effect of over 55% in size; note: potency is the fitted concentration of half-maximal effect
# How it was run: as §1
# [12] = A CellTox Green Cytotoxicity Assay to monitor cytotoxicity in HepG2 cells - 40 hour (AID 1224879); note: nearly all actives have a fitted effect of over 40% in size; note: potency is the fitted concentration of half-maximal effect
# How it was run: as §5
# [13] = qHTS RealTime-Glo MT Cell Viability Assay in HEK293 cells - 0 hour (AID 1224880); note: top concentration of the series differs between compounds; nearly all actives have a fitted effect of over 45% in size
# How it was run: as §4
# [14] = A CellTox Green Cytotoxicity Assay to monitor cytotoxicity in HEK293 cells - 32 hour (AID 1224881); note: nearly all actives have a fitted effect of over 40% in size; note: potency is the fitted concentration of half-maximal effect
# How it was run: as §2
# [15] = A CellTox Green Cytotoxicity Assay to monitor cytotoxicity in HepG2 cells - 0 hour (AID 1224882); note: nearly all actives have a fitted effect of over 35% in size
# How it was run: as §5
# [16] = A CellTox Green Cytotoxicity Assay to monitor cytotoxicity in HepG2 cells - 32 hour (AID 1224883); note: nearly all actives have a fitted effect of over 50% in size; note: potency is the fitted concentration of half-maximal effect
# How it was run: as §5
# [17] = qHTS assay to identify small molecule antagonists of the estrogen related receptor (ERR) signaling pathway from Tox21 library (AID 1224848); note: nearly all actives have a fitted effect of over 50% in size; note: potency is the fitted concentration of half-maximal effect
# How it was run: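 Luciferase luminescence (ONE-Glo, 30 min room temperature) was the read-out. Cells of the NTP-supplied ERR line, 2,000 per well, were given 6 h at 37 C before compound addition in DMSO and 18 h exposure at 37 C.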
# [18] = A CellTox Green Cytotoxicity Assay to monitor cytotoxicity in HepG2 cells - 24 hour (AID 1224878); note: nearly all actives have a fitted effect of over 45% in size; note: potency is the fitted concentration of half-maximal effect
# How it was run: as §5
# [19] = qHTS RealTime-Glo MT Cell Viability Assay in HEK293 cells - 16 hour (AID 1224872); note: nearly all actives have a fitted effect of over 50% in size; note: potency is the fitted concentration of half-maximal effect
# How it was run: (§6)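 Reads taken at 0, 8, 16, 24, 32 and 40 h from the same wells. HEK293 cells (600/well) carried RealTime-Glo reagents from seeding, with compound added after a 5 h settle at 37 C.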
# [20] = qHTS RealTime-Glo MT Cell Viability Assay in HEK293 cells - 32 hour (AID 1224868)
# How it was run: as §6
smiles,measurement,setting,value
CC(c1cc(C(C)(C)C)cc(C(C)(C)C)c1O)c1cc(C(C)(C)C)cc(C(C)(C)C)c1O,Potency,[1],inactive
same,"activity change, positive = activation",[2],-15.4%
same,Potency,[3],inactive
same,Potency,[4],inactive
same,Potency,[5],inactive
same,Potency,[6],inactive
same,Potency,[7],inactive
same,Potency,[8],19.5 µM (active)
same,Potency,[9],inactive
same,Potency,[10],inactive
same,Potency,[11],inactive
same,Potency,[12],inactive
same,Potency,[13],inactive
same,Potency,[14],inactive
same,Potency,[15],inactive
same,Potency,[16],inactive
CCCOC(=O)c1ccc(O)cc1,Potency,[1],inactive
same,Potency,[17],inactive
same,"activity change, positive = activation",[2],17.7% (active)
same,Potency,[3],inactive
same,Potency,[4],inactive
same,Potency,[5],inactive
same,Potency,[6],inactive
same,Potency,[7],inactive
same,Potency,[9],inactive
same,Potency,[10],inactive
same,Potency,[18],inactive
same,Potency,[13],inactive
same,Potency,[14],inactive
same,Potency,[15],inactive
same,Potency,[16],inactive
CCN(CC)c1ccc(C=O)c(O)c1,Potency,[1],inactive
same,"activity change, positive = activation",[2],-16.4%
same,Potency,[3],inactive
same,Potency,[4],inactive
same,Potency,[5],inactive
same,Potency,[6],inactive
same,Potency,[19],inactive
same,Potency,[7],inactive
same,max response,[8],-15%
same,Potency,[9],inactive
same,Potency,[10],inactive
same,Potency,[11],inactive
same,Potency,[18],inactive
same,Potency,[12],inactive
same,Potency,[13],inactive
same,Potency,[14],inactive
same,Potency,[16],inactive
CN1CCN(c2ccccc2/C=C2\SCCN(c3ccc(Cl)c(Cl)c3)C2=O)CC1,Potency,[1],50.5 µM (active)
same,Potency,[17],24.3 µM (active)
same,"activity change, positive = activation",[2],-79.7%
same,Potency,[3],38.9 µM (active)
same,Potency,[4],inactive
same,Potency,[5],21.9 µM (active)
same,Potency,[6],43.6 µM (active)
same,Potency,[7],49 µM (active)
same,Potency,[8],12.3 µM (active)
same,Potency,[9],49 µM (active)
same,Potency,[10],49 µM (active)
same,Potency,[11],21.9 µM (active)
same,Potency,[18],24.5 µM (active)
same,Potency,[12],19.5 µM (active)
same,Potency,[13],inactive
same,Potency,[14],49 µM (active)
same,Potency,[15],inactive
same,Potency,[16],21.9 µM (active)
CSc1ccc(O)cc1C,Potency,[1],inactive
same,Potency,[17],inactive
same,"activity change, positive = activation",[2],-0.368%
same,Potency,[3],inactive
same,Potency,[4],inactive
same,Potency,[5],inactive
same,Potency,[6],inactive
same,Potency,[7],inactive
same,Potency,[9],inactive
same,Potency,[10],inactive
same,Potency,[18],inactive
same,Potency,[12],inactive
same,Potency,[13],inactive
same,Potency,[14],inactive
same,Potency,[15],inactive
same,Potency,[16],inactive
C=C1CC[C@H]2O[C@]2(C)CC[C@@H]2[C@@H]1CC2(C)C,Potency,[1],inactive
same,Potency,[17],inactive
same,"activity change, positive = activation",[2],2.38%
same,Potency,[3],inactive
same,Potency,[4],inactive
same,Potency,[5],inactive
same,Potency,[7],inactive
same,Potency,[9],inactive
same,Potency,[10],inactive
same,Potency,[11],inactive
same,Potency,[18],inactive
same,Potency,[12],inactive
same,Potency,[13],inactive
same,Potency,[14],inactive
same,Potency,[15],inactive
same,Potency,[16],inactive
CO[Si](OC)(c1ccccc1)c1ccccc1,Potency,[1],inactive
same,"activity change, positive = activation",[2],-12.9%
same,Potency,[3],inactive
same,Potency,[4],inactive
same,Potency,[5],inactive
same,Potency,[6],inactive
same,Potency,[19],inactive
same,max response,[8],-18.7%
same,Potency,[9],inactive
same,Potency,[10],inactive
same,Potency,[11],inactive
same,Potency,[18],inactive
same,Potency,[12],inactive
same,Potency,[13],inactive
same,Potency,[14],inactive
same,Potency,[15],inactive
same,Potency,[16],inactive
O=c1[nH]cccc1O,Potency,[1],inactive
same,Potency,[17],19.3 µM (active)
same,"activity change, positive = activation",[2],-37%
same,Potency,[3],inactive
same,Potency,[4],inactive
same,Potency,[5],inactive
same,Potency,[19],inactive
same,Potency,[7],inactive
same,max response,[8],-23.7%
same,Potency,[9],inactive
same,Potency,[10],inactive
same,Potency,[11],inactive
same,Potency,[18],inactive
same,Potency,[12],inactive
same,Potency,[13],inactive
same,Potency,[14],inactive
same,Potency,[15],inactive
same,Potency,[16],inactive
Cn1ccnc1,Potency,[1],inactive
same,Potency,[17],inactive
same,"activity change, positive = activation",[2],1.09%
same,Potency,[3],inactive
same,Potency,[4],inactive
same,Potency,[5],inactive
same,Potency,[6],inactive
same,Potency,[19],inactive
same,Potency,[7],inactive
same,max response,[8],9.06%
same,Potency,[9],inactive
same,Potency,[10],inactive
same,Potency,[18],inactive
same,Potency,[12],inactive
same,Potency,[13],inactive
same,Potency,[14],inactive
same,Potency,[15],inactive
same,Potency,[16],inactive
COc1cccc(-c2ccc(/C=C\CN3CCCCCC3)cc2Cl)c1,Potency,[1],89.3 µM (active)
same,"activity change, positive = activation",[2],-20.2%
same,Potency,[3],43.4 µM (active)
same,Potency,[4],inactive
same,Potency,[5],43.4 µM (active)
same,Potency,[6],43.4 µM (active)
same,Potency,[8],43.4 µM (active)
same,Potency,[9],48.7 µM (active)
same,Potency,[10],43.4 µM (active)
same,Potency,[11],48.7 µM (active)
same,Potency,[18],43.4 µM (active)
same,Potency,[12],38.7 µM (active)
same,Potency,[15],inactive
same,Potency,[16],38.7 µM (active)
O=C1CCC(=O)N1,Potency,[1],inactive
same,Potency,[17],inactive
same,"activity change, positive = activation",[2],0.296%
same,Potency,[3],inactive
same,Potency,[4],inactive
same,Potency,[5],inactive
same,Potency,[7],inactive
same,Potency,[9],inactive
same,Potency,[10],inactive
same,Potency,[11],inactive
same,Potency,[12],inactive
same,Potency,[14],inactive
same,Potency,[16],inactive
CC(C)(C)C1=CC(=O)C(C(C)(C)C)=CC1=O,Potency,[1],inactive
same,Potency,[17],inactive
same,"activity change, positive = activation",[2],-2.14% [at 42.5 µM]
same,Potency,[3],inactive
same,Potency,[4],inactive
same,Potency,[7],inactive
same,Potency,[9],inactive
same,Potency,[10],inactive
same,Potency,[11],inactive
same,Potency,[12],inactive
same,Potency,[13],inactive
same,Potency,[15],inactive
same,Potency,[16],inactive
CC(O)(c1ccc(Cl)cc1)c1ccc(Cl)cc1,Potency,[1],56.6 µM (active)
same,Potency,[17],61.1 µM (active)
same,"activity change, positive = activation",[2],-43.9%
same,Potency,[20],24.5 µM (active)
same,Potency,[4],inactive
same,Potency,[5],inactive
same,Potency,[6],49 µM (active)
same,Potency,[19],38.9 µM (active)
same,Potency,[8],24.5 µM (active)
same,Potency,[9],49 µM (active)
same,Potency,[10],49 µM (active)
same,Potency,[18],49 µM (active)
same,Potency,[12],49 µM (active)
same,Potency,[13],inactive
same,Potency,[14],49 µM (active)
same,Potency,[16],49 µM (active)
COc1ccc(OC)c(N=Nc2c(O)ccc3ccccc23)c1,Potency,[1],40.1 µM (active)
same,Potency,[17],inactive
same,"activity change, positive = activation",[2],-14.1%
same,Potency,[3],inactive
same,Potency,[4],inactive
same,Potency,[5],inactive
same,Potency,[6],inactive
same,Potency,[9],inactive
same,Potency,[10],inactive
same,Potency,[11],inactive
same,Potency,[18],inactive
same,Potency,[13],inactive
same,Potency,[14],inactive
same,Potency,[15],inactive
